# In the supplement of paper PMC4022240:
# ± gives the standard deviation.
# T1: HaloTag-ATRX ADD domain (163-292)
# T1 chain: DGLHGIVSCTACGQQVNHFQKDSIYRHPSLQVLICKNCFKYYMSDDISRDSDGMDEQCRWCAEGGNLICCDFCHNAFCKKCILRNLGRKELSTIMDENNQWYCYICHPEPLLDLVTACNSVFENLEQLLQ
# Target: T1, HaloTag-ATRX ADD domain (163-292)
# Experiment: peptide microarray binding signal (635 nm), min-max normalized on array (fraction of array maximum); higher = stronger binding
# Details: peptide region: Unmod H2B variant; binder concentration: 50 nM
# In short: (§1)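 Arrays carried histone 13-mer peptide–cellulose conjugates printed in triplicate on nitrocellulose alongside a Cy3 tracer. After overnight blocking at 4°C, they were incubated for 1 h at 4°C with biotin-labelled HaloTag reader fusions (10 nM to 1 μM) plus streptavidin-Alexa Fluor 647, or with rabbit histone antibodies (1:10,000 to 1:2,000) plus anti-rabbit Alexa 647. Scanning on an Axon GenePix 4000B used 635 nm for signal and 532 nm for misprints. The binding signal reported is each triplicate's mean spot intensity after per-library min-max scaling.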
row,Binder,peptide microarray binding signal
1,EIQTAVRLLLPGE [Unmod H2B variant E I Q T A V R L L L P G E],0.0176 ± 0.00047
2,PGELAKHAVSEGT [Unmod H2B variant P G E L A K H A V S E G T],0.01009 ± 9.9e-05
3,KHAVSEGTKAVTK [Unmod H2B variant K H A V S E G T K A V T K],0.00533 ± 0.00061
4,EGTKAVTKYTSSK [Unmod H2B variant E G T K A V T K Y T S S K],0.00473 ± 0.00015
5,EGTKAVTKYTSAK [Unmod H2B variant E G T K A V T K Y T S A K],0.0108 ± 0.00025

# Same assay, conditions: peptide region: Unmod H2B variant; binder concentration: 500 nM
row,Binder,peptide microarray binding signal
1,EIQTAVRLLLPGE [Unmod H2B variant E I Q T A V R L L L P G E],0.041 ± 0.0018
2,PGELAKHAVSEGT [Unmod H2B variant P G E L A K H A V S E G T],0.0228 ± 0.001
3,KHAVSEGTKAVTK [Unmod H2B variant K H A V S E G T K A V T K],0.00738 ± 0.00021
4,EGTKAVTKYTSSK [Unmod H2B variant E G T K A V T K Y T S S K],0.00681 ± 0.00052
5,EGTKAVTKYTSAK [Unmod H2B variant E G T K A V T K Y T S A K],0.0351 ± 0.00073

# Target: HaloTag-ING2 PHD (mouse Ing2 200-280)
# Experiment: as above
# Details: peptide region: Unmod H2B variant; binder concentration: 10 nM
# In short: as §1
row,Binder,peptide microarray binding signal
1,EIQTAVRLLLPGE [Unmod H2B variant E I Q T A V R L L L P G E],0.0245 ± 0.0014
2,PGELAKHAVSEGT [Unmod H2B variant P G E L A K H A V S E G T],0.0117 ± 0.00035
3,KHAVSEGTKAVTK [Unmod H2B variant K H A V S E G T K A V T K],0.00406 ± 5.6e-05
4,EGTKAVTKYTSSK [Unmod H2B variant E G T K A V T K Y T S S K],0.00561 ± 0.00046
5,EGTKAVTKYTSAK [Unmod H2B variant E G T K A V T K Y T S A K],0.00776 ± 0.00021

# Same assay, conditions: peptide region: Unmod H2B variant; binder concentration: 100 nM
row,Binder,peptide microarray binding signal
1,EIQTAVRLLLPGE [Unmod H2B variant E I Q T A V R L L L P G E],0.0434 ± 0.0033
2,PGELAKHAVSEGT [Unmod H2B variant P G E L A K H A V S E G T],0.0287 ± 0.0019
3,KHAVSEGTKAVTK [Unmod H2B variant K H A V S E G T K A V T K],0.0122 ± 0.00094
4,EGTKAVTKYTSSK [Unmod H2B variant E G T K A V T K Y T S S K],0.01276 ± 6.8e-05
5,EGTKAVTKYTSAK [Unmod H2B variant E G T K A V T K Y T S A K],0.0322 ± 0.0032

# Target: anti-H3K4me3 antibody ab8580
# Experiment: as above
# Details: peptide region: Unmod H2B variant; binder concentration: 1:2,000 dilution
# In short: as §1
row,Binder,peptide microarray binding signal
1,EIQTAVRLLLPGE [Unmod H2B variant E I Q T A V R L L L P G E],0.00893 ± 0.00076
2,PGELAKHAVSEGT [Unmod H2B variant P G E L A K H A V S E G T],0.0133 ± 0.0011
3,KHAVSEGTKAVTK [Unmod H2B variant K H A V S E G T K A V T K],0.000906 ± 6.3e-05
4,EGTKAVTKYTSSK [Unmod H2B variant E G T K A V T K Y T S S K],0.00121 ± 0.00013
5,EGTKAVTKYTSAK [Unmod H2B variant E G T K A V T K Y T S A K],0.00196 ± 9.7e-05

# Same assay, conditions: peptide region: Unmod H2B variant; binder concentration: 1:10,000 dilution
row,Binder,peptide microarray binding signal
1,EIQTAVRLLLPGE [Unmod H2B variant E I Q T A V R L L L P G E],0.0164 ± 0.00068
2,PGELAKHAVSEGT [Unmod H2B variant P G E L A K H A V S E G T],0.0163 ± 0.00093
3,KHAVSEGTKAVTK [Unmod H2B variant K H A V S E G T K A V T K],0.0012 ± 3.2e-05
4,EGTKAVTKYTSSK [Unmod H2B variant E G T K A V T K Y T S S K],0.001712 ± 1.6e-05
5,EGTKAVTKYTSAK [Unmod H2B variant E G T K A V T K Y T S A K],0.0028 ± 0.00015

# Target: anti-H3K9me3 antibody ab8898
# Experiment: as above
# Details: peptide region: Unmod H2B variant; binder concentration: 1:2,000 dilution
# In short: as §1
row,Binder,peptide microarray binding signal
1,EIQTAVRLLLPGE [Unmod H2B variant E I Q T A V R L L L P G E],0.00628 ± 0.00047
2,PGELAKHAVSEGT [Unmod H2B variant P G E L A K H A V S E G T],0.00447 ± 0.00018
3,KHAVSEGTKAVTK [Unmod H2B variant K H A V S E G T K A V T K],0.000378 ± 7.5e-06
4,EGTKAVTKYTSSK [Unmod H2B variant E G T K A V T K Y T S S K],0.000468 ± 9e-06
5,EGTKAVTKYTSAK [Unmod H2B variant E G T K A V T K Y T S A K],0.000544 ± 1.7e-05

# Same assay, conditions: peptide region: Unmod H2B variant; binder concentration: 1:10,000 dilution
row,Binder,peptide microarray binding signal
1,EIQTAVRLLLPGE [Unmod H2B variant E I Q T A V R L L L P G E],0.0106 ± 0.0002
2,PGELAKHAVSEGT [Unmod H2B variant P G E L A K H A V S E G T],0.00484 ± 7.1e-05
3,KHAVSEGTKAVTK [Unmod H2B variant K H A V S E G T K A V T K],0.000865 ± 9e-06
4,EGTKAVTKYTSSK [Unmod H2B variant E G T K A V T K Y T S S K],0.000923 ± 9.6e-06
5,EGTKAVTKYTSAK [Unmod H2B variant E G T K A V T K Y T S A K],0.00115

# Target: T1, HaloTag-ATRX ADD domain (163-292)
# Experiment: as above
# Details: peptide region: Unmod H3 variant; binder concentration: 50 nM
# In short: as §1
row,Binder,peptide microarray binding signal
1,ARTKQTARKSTGG [Unmod H3 variant A R T K Q T A R K S T G G],0.00445 ± 0.00012
2,TARKSTGGKAPRK [Unmod H3 variant T A R K S T G G K A P R K],0.00552 ± 0.00053
3,TGGKAPRKQLATK [Unmod H3 variant T G G K A P R K Q L A T K],0.00389 ± 0.00042
4,PRKQLATKAARKS [Unmod H3 variant P R K Q L A T K A A R K S],0.00345 ± 4.2e-05
5,ATKAARKSAPATG [Unmod H3 variant A T K A A R K S A P A T G],0.00646 ± 0.00048

# Same assay, conditions: peptide region: Unmod H3 variant; binder concentration: 500 nM
row,Binder,peptide microarray binding signal
1,ARTKQTARKSTGG [Unmod H3 variant A R T K Q T A R K S T G G],0.00991 ± 0.00023
2,TARKSTGGKAPRK [Unmod H3 variant T A R K S T G G K A P R K],0.0118 ± 0.00044
3,TGGKAPRKQLATK [Unmod H3 variant T G G K A P R K Q L A T K],0.00729 ± 0.00021
4,PRKQLATKAARKS [Unmod H3 variant P R K Q L A T K A A R K S],0.0108 ± 0.00017
5,ATKAARKSAPATG [Unmod H3 variant A T K A A R K S A P A T G],0.0104 ± 0.0015

# Target: HaloTag-ING2 PHD (mouse Ing2 200-280)
# Experiment: as above
# Details: peptide region: Unmod H3 variant; binder concentration: 10 nM
# In short: as §1
row,Binder,peptide microarray binding signal
1,ARTKQTARKSTGG [Unmod H3 variant A R T K Q T A R K S T G G],0.00824 ± 0.00015
2,TARKSTGGKAPRK [Unmod H3 variant T A R K S T G G K A P R K],0.00633 ± 0.00044
3,TGGKAPRKQLATK [Unmod H3 variant T G G K A P R K Q L A T K],0.00788 ± 0.00069
4,PRKQLATKAARKS [Unmod H3 variant P R K Q L A T K A A R K S],0.00722 ± 0.00031
5,ATKAARKSAPATG [Unmod H3 variant A T K A A R K S A P A T G],0.00776 ± 0.00056

# Same assay, conditions: peptide region: Unmod H3 variant; binder concentration: 100 nM
row,Binder,peptide microarray binding signal
1,ARTKQTARKSTGG [Unmod H3 variant A R T K Q T A R K S T G G],0.01502 ± 0.00015
2,TARKSTGGKAPRK [Unmod H3 variant T A R K S T G G K A P R K],0.019 ± 0.0047
3,TGGKAPRKQLATK [Unmod H3 variant T G G K A P R K Q L A T K],0.00985 ± 0.00081
4,PRKQLATKAARKS [Unmod H3 variant P R K Q L A T K A A R K S],0.0163 ± 0.00099
5,ATKAARKSAPATG [Unmod H3 variant A T K A A R K S A P A T G],0.015 ± 0.0022

# Target: anti-H3K4me3 antibody ab8580
# Experiment: as above
# Details: peptide region: Unmod H3 variant; binder concentration: 1:2,000 dilution
# In short: as §1
row,Binder,peptide microarray binding signal
1,ARTKQTARKSTGG [Unmod H3 variant A R T K Q T A R K S T G G],0.0014 ± 4.3e-05
2,TARKSTGGKAPRK [Unmod H3 variant T A R K S T G G K A P R K],0.001 ± 4.5e-05
3,TGGKAPRKQLATK [Unmod H3 variant T G G K A P R K Q L A T K],0.00126 ± 8.1e-05
4,PRKQLATKAARKS [Unmod H3 variant P R K Q L A T K A A R K S],0.00119 ± 3.4e-05
5,ATKAARKSAPATG [Unmod H3 variant A T K A A R K S A P A T G],0.00119 ± 3.4e-05

# Same assay, conditions: peptide region: Unmod H3 variant; binder concentration: 1:10,000 dilution
row,Binder,peptide microarray binding signal
1,ARTKQTARKSTGG [Unmod H3 variant A R T K Q T A R K S T G G],0.00205 ± 7.6e-05
2,TARKSTGGKAPRK [Unmod H3 variant T A R K S T G G K A P R K],0.00114 ± 1.2e-05
3,TGGKAPRKQLATK [Unmod H3 variant T G G K A P R K Q L A T K],0.001541 ± 1.5e-05
4,PRKQLATKAARKS [Unmod H3 variant P R K Q L A T K A A R K S],0.0012 ± 1.2e-05
5,ATKAARKSAPATG [Unmod H3 variant A T K A A R K S A P A T G],0.001712 ± 1.6e-05

# Target: anti-H3K9me3 antibody ab8898
# Experiment: as above
# Details: peptide region: Unmod H3 variant; binder concentration: 1:2,000 dilution
# In short: as §1
row,Binder,peptide microarray binding signal
1,ARTKQTARKSTGG [Unmod H3 variant A R T K Q T A R K S T G G],0.00101 ± 3.2e-05
2,TARKSTGGKAPRK [Unmod H3 variant T A R K S T G G K A P R K],0.000664 ± 1.2e-05
3,TGGKAPRKQLATK [Unmod H3 variant T G G K A P R K Q L A T K],0.000876 ± 2.6e-05
4,PRKQLATKAARKS [Unmod H3 variant P R K Q L A T K A A R K S],0.000785 ± 1.3e-05
5,ATKAARKSAPATG [Unmod H3 variant A T K A A R K S A P A T G],0.00142 ± 9.9e-05

# Same assay, conditions: peptide region: Unmod H3 variant; binder concentration: 1:10,000 dilution
row,Binder,peptide microarray binding signal
1,ARTKQTARKSTGG [Unmod H3 variant A R T K Q T A R K S T G G],0.00115
2,TARKSTGGKAPRK [Unmod H3 variant T A R K S T G G K A P R K],0.000923 ± 9.6e-06
3,TGGKAPRKQLATK [Unmod H3 variant T G G K A P R K Q L A T K],0.000807
4,PRKQLATKAARKS [Unmod H3 variant P R K Q L A T K A A R K S],0.000923 ± 9.6e-06
5,ATKAARKSAPATG [Unmod H3 variant A T K A A R K S A P A T G],0.00127 ± 1.3e-05
